Only some compounds are listed: those with a hit (about 17% of all), similar ones and a draw of the others.
TDP1 inh = qHTS Assay for Inhibitors of Tyrosyl-DNA Phosphodiesterase (TDP1); 350,000 tested, 0.28% active; Potency, µM (titrated, usually from 130 µM), without a hit: top-dose activity change, negative = inhibition, actives largely listed as inhibitors; recombinant TDP1, AlphaScreen DNA substrate cleavage; Tyrosyl-DNA phosphodiesterase 1 (Homo sapiens), Q9NUW8; also: % is scaled to controls: 0 for no effect and ±100 for the full control effect; nearly all actives have a fitted effect of over 40% in size
Target sequence (Q9NUW8 whole entry, looked up): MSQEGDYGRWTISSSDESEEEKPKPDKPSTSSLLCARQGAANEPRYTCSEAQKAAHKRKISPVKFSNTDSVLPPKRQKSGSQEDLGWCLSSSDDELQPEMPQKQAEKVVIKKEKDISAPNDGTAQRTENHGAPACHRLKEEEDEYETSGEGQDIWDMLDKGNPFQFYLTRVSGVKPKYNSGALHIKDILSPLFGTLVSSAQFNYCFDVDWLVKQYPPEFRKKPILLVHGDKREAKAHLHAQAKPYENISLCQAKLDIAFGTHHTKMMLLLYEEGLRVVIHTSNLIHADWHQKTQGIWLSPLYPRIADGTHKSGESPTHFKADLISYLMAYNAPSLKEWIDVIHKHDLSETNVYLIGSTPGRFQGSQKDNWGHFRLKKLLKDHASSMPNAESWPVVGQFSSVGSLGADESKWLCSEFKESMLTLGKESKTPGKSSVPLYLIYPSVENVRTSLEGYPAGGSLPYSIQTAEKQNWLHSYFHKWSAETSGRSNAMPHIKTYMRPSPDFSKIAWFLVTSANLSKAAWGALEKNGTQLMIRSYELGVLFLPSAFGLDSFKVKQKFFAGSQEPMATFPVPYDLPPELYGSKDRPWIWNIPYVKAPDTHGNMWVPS
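AlphaScreen read-out: signal falls as enzyme removes the 3' tyrosine-FITC from a 5'-biotinylated DNA oligo (15 nM, 5 min, RT). Enzyme was E. coli-made recombinant Tdp1 at 1 nM, exposed to compound for 15 min beforehand; beads 10 ug/ml, 10 min.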
DT40 TDP1 CPT = qHTS for Inhibitors of human tyrosyl-DNA phosphodiesterase 1 (TDP1): qHTS in cells in presence of CPT; chicken DT40 Tdp1-/-;hTDP1 cells + 20 nM CPT, ATP luminescence, 48 h; AID 686979, 2013; 420,000 tested, 12% active; Potency, µM (titrated, usually from 46.2 µM), without a hit: at the highest dose activity change, negative = growth inhibition, most hits filed as inhibitors; also: % is scaled to controls: 0 for no effect and ±100 for the full control effect; nearly all actives have a fitted effect of over 55% in size
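Chicken DT40 Tdp1-/- cells complemented with human TDP1, 400 cells/well, exposed to compounds plus 20 nM camptothecin for at least 48 h at 37 C; viability read as ATP content by CellTiter-Glo luminescence.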
DT40 TDP1 no CPT = qHTS for Inhibitors of human tyrosyl-DNA phosphodiesterase 1 (TDP1): qHTS in cells in absence of CPT. DT40 Tdp1-/- hTDP1 cells, no CPT, ATP luminescence, 48 h. 420,000 tested, 15% active. Potency, µM (titrated, usually from 46.2 µM), for inactives: top-dose activity change, negative = growth inhibition, usual class: inhibitors. AID 686978, 2013; also: % is scaled to controls: 0 for no effect and ±100 for the full control effect; nearly all actives have a fitted effect of over 55% in size
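Compound effects on proliferation are scored in DT40 Tdp1-/-;hTDP1 cells in the absence of CPT. ATP levels (CellTiter-Glo luminescence) are recorded after a ≥48 hr, 37 °C incubation.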
ClpP mod = qHTS Assay for Activators of ClpP; ATP-dependent Clp protease proteolytic subunit (Bacillus subtilis (strain 168)), P80244; purified B. subtilis ClpP, FRET peptide cleavage, 20 min; Potency, µM (highest dose often 57.5 µM), without a hit: at the top dose activity change, negative = active; 340,000 tested, 1.9% active; AID 651965, 2013; active = well fitted falling curve with a large enough effect; inconclusive = small, poorly fitted or top-dose-only effect; inactive = no such curve, though single readings can be large or run the other way; also: the source files actives as falling curves though it sought activators and does not explain the sign; nearly all actives have a fitted effect of over 65% in size
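Purified B. subtilis ClpP, 10 microg/mL final in Tris/HCl pH8 with KCl, BSA, glycerol and Tween-20, cleaved an Abz/nitrotyrosine-quenched decapeptide. Fluorescence (ex 320, em 430) was read at 0 and 20 min at room temperature. Delta was normalized to 5.8 microM ADEP and DMSO/no-enzyme controls.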
* marks the source's active call; other numbers are inactive results; ? = inconclusive; . = not tested or not shown; [ ] = another dose, or the depositor's remark. Unless noted, calls follow the shape of the dose curve; as a rule, active = well fitted curve in the direction sought with a large enough effect; inconclusive = small, poorly fitted or top-dose-only effect, or another doubt; inactive = no such curve, though single readings can be large; an effect the other way counts as inactive or inconclusive. Potency is read from the fitted curve at half-maximal effect.

SMILES	TDP1 inh	DT40 TDP1 CPT	DT40 TDP1 no CPT	ClpP mod
O=C(NCc1ccc(F)cc1)c1cc(C2CCCCN2C(=O)c2ccc3c(c2)CCO3)on1 (stereo not drawn)	.	18µM*	18µM*	-11%
O=C(/C=C/c1ccc(Cl)c(Cl)c1)NCc1ccco1	1%	4%	?	-2%
Cc1ccc(C)c(Nc2c([N+](=O)[O-])c(=O)oc3ccccc23)c1	5%	23µM*	10µM*	.
COc1ccc(NC(=O)Cc2coc3cc(C)ccc23)cn1	-5%	1%	-9%	.
COc1ccc(N=C2SCC(=O)N2CCc2ccc(OC)c(OC)c2)cc1	.	?	26µM*	0%
CCOC(=O)[C@]12CCC=C1N(Cc1cccc3ccccc13)C(=O)[C@H](CC(=O)N1CCCC1)C2	.	18µM*	23µM*	-2%
CCNC(=O)c1cc2c(=O)n3cccc(C)c3nc2n(CCc2ccccc2)c1=N	1%	?	13µM*	?
Cc1ccccc1NS(=O)(=O)c1ccc(C(=O)NCc2ccccc2CN2CCCC2)cc1	.	?	23µM*	1%
COc1ccccc1NC(=O)Cn1cnc2sc(C(=O)Nc3ccc(OC)c(OC)c3)c(C)c2c1=O	0%	11%	1%	1%
CS(=O)(=O)Nc1cccc(-c2nccc(NCc3ccccc3)n2)c1	10%[56.1 µM]	?	?	.
CCc1ccc2oc(-c3ccc(NC(=O)c4ccc(OC)c(Br)c4)cc3)nc2c1	6%[2.28 µM]	-15%	-25%	-24%
CN(C)c1ccc(C=C2c3ccccc3-c3ccccc32)cc1	.	?	22µM*	-5%
Fc1ccc(-c2cn3ccccc3n2)cc1	6%	-5%	-28%	3%
COc1cccc2[nH]c3c(N4CCN(Cc5ccc6c(c5)OCO6)CC4)ncnc3c12	9%	.	.	.
CC(=O)c1ccc(N2C(=O)Nc3ccccc3S2(=O)=O)cc1	1%	-29%	?	0%
CC(C)(CO)NC(=O)c1ccc2c(c1)C(=O)c1ccccc1-2	.	-19%	18µM*	.
O=C(NCc1cccc(Br)c1)c1cnn(-c2ccc(F)cc2)c1-n1cccc1	3%	.	.	-1%
O=C(CN1CCN(C(c2ccccc2)c2ccccc2)CC1)N1CCN(c2ccccc2)CC1	8%	?	18µM*	3%
CN(C)S(=O)(=O)c1cccc(NC(=O)CSc2cccc3cccnc23)c1	13%	3.7µM*	3.3µM*	.
CC(C)NC(=S)n1cc(C(=O)c2cc(Cl)cc(Cl)c2O)cn1	.	-1%	-6%	.
O=C(Cn1cnc2ccccc21)N/N=C/c1cccs1	8%	5%	-5%	0%
CC1CCc2[nH]c3ccc(C(=O)N(C)CC(=O)Nc4ccccc4Br)cc3c2C1 (stereo not drawn)	.	?	12µM*	16µM*
O=C(Nc1nc(-c2ccc([N+](=O)[O-])cc2)cs1)c1c(F)cccc1F	1%	-3%	4.6µM*	1%
COC(=O)c1ccc2c(c1)N(Cc1cc(C)ccc1C)C(=O)c1ccccc1S2(=O)=O	9%	?	?	-4%
COc1cccc(-c2cc(NC=O)c3ncc(-c4ccc(OC)c(OC)c4)n3c2)c1	.	5.2µM*	4.1µM*	?
SMILES	TDP1 inh	DT40 TDP1 CPT	DT40 TDP1 no CPT	ClpP mod
CCCCCCn1cnc2c(oc3nc4c(cc32)CCCC4)c1=O	1%	23µM*	-29%	-19%
CC(=O)Oc1oc(-c2ccccc2)nc1C=Nc1ccc(N(C)C)cc1	0%	?	?	.
Cc1cn(CC(=O)NCCN2CCOCC2)c(=O)[nH]c1=O	.	-1%	0%	0%
Cc1cc(C(=O)CN2C(=O)NC3(CCCCC3C)C2=O)c(C)n1Cc1cccs1 (stereo not drawn)	3%	-16%	?	-12%
CCCCCn1ncc2c3sc(C)cc3n(C)c2c1=O	-8%	.	.	.
Cc1ccc(NC(=O)Cn2c(=O)n(CCCCC(=O)NCc3ccccc3Cl)c(=O)c3ccccc32)cc1C	2%	?	?	-3%
O=C(c1ccc(Br)o1)N1CCN(C23CC4CC(CC(C4)C2)C3)CC1	.	?	?	1%
O=C(NC1CCCCC1)c1cc2nc3c(c(C(F)(F)F)n2n1)CCCC3	2%	?	21µM*	-3%
Cc1ccc([N+](=O)[O-])cc1NC(=O)c1ccccc1	0%	1%	-16%	.
CCCNC(=O)c1nc(C)n(-c2cc(Cl)ccc2Cl)n1	5%	-6%	-24%	.
CC(C)COc1ccccc1C1CC(=O)Nc2cc3c(cc21)OCO3 (stereo not drawn)	5%	2.6µM*	4.1µM*	-2%
COc1ccc(C2=NN(C(=O)c3cccs3)C(O)(C(F)(F)F)C2)cc1 (stereo not drawn)	0%	?	16µM*	.
O=c1oc(C2(O)CCCCC2)cc2ccc(-c3ccc4[nH]ccc4c3)cc12	0%	12µM*	?	-19%
C=CCNc1ncnc2c1ncn2[C@H]1CN(C2CCCC2)C[C@@H](CO)O1	.	-1%	1%	1%
CCn1c(=O)c(C(=O)Nc2ccccc2C)c(O)c2ccccc21	0%	?	23µM*	-21%
COc1ccccc1N1CCN(C(=O)C2c3ccccc3Oc3ccccc32)CC1	6%	2.9µM*	2.9µM*	-2%
CCCN(CC(=O)Nc1ccccc1C)C(=O)COc1c(C)cccc1C	1%	?	6%	1%
Cc1ccc(S(=O)(=O)CCSc2nc(C)cc(C)c2C#N)cc1	2%	?	?	-3%
COc1ccccc1Cc1c(-c2ccc(F)cc2)nc2ccc(Br)cn12	.	?	?	-12%
CC(c1nc2ccccc2n1Cc1ccccc1)N1CCCCC1 (stereo not drawn)	.	16µM*	18µM*	.
CCCCn1c(Cn2nc(C(=O)O)c3ccccc3c2=O)nc2cc(S(N)(=O)=O)ccc21	.	-3%	2%	.
CCCCOc1ccc(C(=O)N(Cc2ccco2)Cc2ccco2)cc1	2%	?	21µM*	-2%

Screening data: PubChem, National Center for Advancing Translational Sciences (NCATS)
